# Assay results reported in PubChem BioAssay (Tox21).
# “And” between values parts separate entries of the source, which are not always exact repeats. Equal values may be shown once. Records with an inconclusive call do not appear. Entries that show only a call come without a potency. The source holds several records for some structures; these can differ, active in one and inactive in another. The source made the active and inactive calls. Unless noted, calls follow the shape of the dose curve; as a rule, active = well fitted curve in the direction sought with a large enough effect in the repeat runs; inconclusive = weak or mixed curves; inactive = no such curve, though single readings can be large; an effect the other way counts as inactive or inconclusive.
# Key:
# [1] = qHTS assay for small molecules that induce genotoxicity in human embryonic kidney cells expressing luciferase-tagged ATAD5 (AID 651632); also: nearly all actives have a fitted effect of over 15% in size; also: potency is read from the fitted curve at half-maximal effect
# Outline: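 A rise in luciferase signal from ATAD5-tagged HEK293T cells marks genetic stress. Cells were exposed to compounds for 16 hr at 37C, 5% CO2, then luciferase was quantified after a 30 min room-temperature incubation with Amplite.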
# [2] = qHTS assay for small molecule agonists of the p53 signaling pathway - cell viability (AID 651633; calls by dose curve; also: nearly all actives have a fitted effect of over 30% in size; also: potency is read from the fitted curve at half-maximal effect)
# Outline: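 Viability counter-read: CellTiter-Glo luminescence (30 min, room temperature) in the same p53RE-bla plates. These plates had been exposed to compounds for 16 h at 37 C.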
# [3] = qHTS assay for small molecules that induce genotoxicity in human embryonic kidney cells expressing luciferase-tagged ATAD5 - cell viability (AID 651634; calls by dose curve; also: nearly all actives have a fitted effect of over 25% in size; also: potency is read from the fitted curve at half-maximal effect)
# Outline: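 Cytotoxicity counter-readout: after 15.5 hr compound treatment at 37C, live-cell protease activity in ATAD5-luciferase HEK293T cells measured by CellTiter-Fluor fluorescence, 30 min development at 37C.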
# [4] = qHTS assay for small molecule disruptors of the mitochondrial membrane potential - cell viability (AID 720634; calls by dose curve;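 also: human HepG2 liver cancer cells; series mostly up to about 83 µM; nearly all actives have a fitted effect of over 20% in size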)
# Outline: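 Cytotoxicity was quantified from ATP content by CellTiter-Glo luminescence in the same wells as the MMP dye read-out. HepG2 (2,000 cells/well) were plated overnight and exposed to compounds for 1 hr at 37 C.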
# [5] = qHTS assay for small molecule disruptors of the mitochondrial membrane potential (AID 720635); also: potency is read from the fitted curve at half-maximal effect
# Outline: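 Mitochondrial membrane potential tracked with Mito-MPS dye, red aggregates (ex 540/em 590 nm) against green monomers (ex 490/em 535 nm). Compound treatment 1 hr at 37C, dye 30 min in HepG2.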
# [6] = qHTS assay to test for compound auto fluorescence at 590 nm (red) in HepG2 cells (AID 720674)
# Outline: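 1 hr compound incubation on HepG2 cells, 37 C, 5% CO2; plate read ex 540 nm / em 590 nm; intensities reported as Rose Bengal sodium equivalents.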
# [7] = qHTS assay to test for compound auto fluorescence at 535 nm (green) in HepG2 cells (AID 720675)
# [8] = qHTS assay to test for compound auto fluorescence at 460 nm (blue) in HEK293 cells (AID 720678)
# Outline: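 HEK293 cells (2,000 per well, medium with 10% dialyzed FBS) attached for 4-5 hr at 37C, then received compound and stood overnight at 37C, 5% CO2. Blue fluorescence was read at Ex/Em 405/460 nm and expressed relative to triamterene.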
# [9] = qHTS assay to test for compound auto fluorescence at 590 nm (red) in HEK293 cells (AID 720679)
# Outline: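 HEK293 cells (2,000/well, medium with 10% dialyzed FBS) attached for 4-5 hr at 37C, received 23 nL compound and were incubated overnight at 37C, 5% CO2. Red fluorescence was then read at 540/590nm Ex/Em, referenced to Rose Bengal sodium.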
# [10] = qHTS assay for small molecule agonists of the p53 signaling pathway (AID 651631; calls by dose curve; also: nearly all actives have a fitted effect of over 15% in size)
# Outline: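 p53RE-bla HCT-116 cells; compounds 16 h, 37 °C; LiveBLAzer B/G FRET substrate 2 h RT; fluorescence intensity read-out, qHTS format.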
SMILES,Potency [1],Potency [2],Potency [3],Potency [4],Potency [5],Potency [6],Potency [7],outcome [8],Potency [9],Potency [10]
Nc1ccc2c(c1)C(=O)c1ccccc1C2=O,4.77 µM (active) and 7.7 µM (active),inactive,inactive,inactive,268 nM (active) and 386 nM (active),inactive,inactive,inactive,inactive,–
CC1(C)C(C=C(Cl)Cl)C1C(=O)OCc1cccc(Oc2ccccc2)c1 (configuration not stated),inactive,inactive,–,–,30.6 µM (active),inactive,inactive,inactive,inactive,–
CCC(=O)O[C@H]1[C@H](O[C@@H]2[C@@H](C)[C@H](O[C@H]3C[C@@](C)(OC)[C@@H](O)[C@H](C)O3)[C@@H](C)C(=O)O[C@H](CC)[C@@](C)(O)[C@H](O)[C@@H](C)C(=O)[C@H](C)C[C@@]2(C)O)O[C@H](C)C[C@@H]1N(C)C,inactive,13.3 µM (active),inactive,–,–,inactive,inactive,inactive,inactive,–
Cc1ccc(C(C)(C)C)c(O)c1,inactive,inactive,inactive,inactive,26.4 µM (active) and 17.2 µM (active),inactive,inactive,inactive,inactive,–
CC(=O)O[C@]1(C(C)=O)CC[C@H]2[C@@H]3C=C(Cl)C4=CC(=O)CC[C@]4(C)[C@H]3CC[C@@]21C,inactive,–,–,inactive,–,inactive,inactive,inactive,inactive,–
CN(Cc1cnc2nc(N)nc(N)c2n1)c1ccc(C(=O)N[C@@H](CCC(=O)O)C(=O)O)cc1,inactive,168 nM (active) and 48.6 nM (active),inactive,inactive,–,inactive,inactive,–,inactive,–
CC(C)[C@@H]1CC[C@@H](C)CC1=O,–,inactive,–,–,–,inactive,inactive,inactive,inactive,inactive
NC[C@H](O)c1ccc(O)c(O)c1,inactive,–,–,inactive,inactive,inactive,inactive,inactive,inactive,–
CC(=O)[C@H]1CC[C@H]2[C@@H]3CC=C4C[C@@H](O)CC[C@]4(C)[C@H]3CC[C@]12C,inactive,inactive,inactive,inactive,–,inactive,inactive,inactive,inactive,–
CCCCCCOCCOCCO,–,inactive,–,–,inactive,inactive,inactive,inactive,inactive,–
OCCNCCO,inactive,19.3 µM (active) and inactive,inactive,–,inactive,inactive,inactive,inactive,inactive,–
CC/C=C\C/C=C\C/C=C\CCCCCCCC(=O)O,–,inactive,–,–,–,inactive,inactive,inactive,inactive,–
CC[C@]12CCCN3CCc4c(n(c5ccccc45)[C@@](O)(C(=O)OC)C1)[C@@H]32,inactive,inactive,inactive,–,–,inactive,inactive,inactive,inactive,–
O=Cc1ccccc1C=O,11.9 µM (active),11.9 µM (active) and 12.2 µM (active),21.1 µM (active),–,21.1 µM (active) and 30.6 µM (active),inactive,inactive,inactive,inactive,–
CN(C)/N=N/c1nc[nH]c1C(N)=O,inactive,inactive,–,inactive,inactive,inactive,inactive,inactive,inactive,–
O=C(CCCN1CCC(O)(c2ccc(Cl)cc2)CC1)c1ccc(F)cc1,–,inactive,–,–,–,inactive,inactive,inactive,inactive,inactive
Cc1ccc(N)c([N+](=O)[O-])c1,inactive,inactive,inactive,–,54.5 µM (active),inactive,inactive,inactive,inactive,–
CN1CCOCC1,–,inactive,–,–,inactive,inactive,inactive,inactive,inactive,inactive
CCCN1C=CN(C)C1,inactive,inactive,–,inactive,inactive,inactive,inactive,inactive,inactive,–
